Results filed as inconclusive are left out. Active and inactive are the calls of the source. The call rests on the fitted dose curve; in most records, active means well fitted inhibition curve with a large enough effect; inconclusive means small, poorly fitted or top-dose-only effect; inactive means flat fitted curve, though single readings scatter.
The compounds below were run against Lysine-specific demethylase 5B (Homo sapiens) (UniProt Q9UGL1) (assay: Optimization screen for KDM5B Histone Demethylases FDH coupled qHTS against the LOPAC library (AID 1347166)). Conditions: KDM5B demethylation, FDH-coupled NADH fluorescence (FDH is formaldehyde dehydrogenase); series mostly up to 57.5 µM.
Sequence of Lysine-specific demethylase 5B (Homo sapiens) (Q9UGL1 whole entry, looked up): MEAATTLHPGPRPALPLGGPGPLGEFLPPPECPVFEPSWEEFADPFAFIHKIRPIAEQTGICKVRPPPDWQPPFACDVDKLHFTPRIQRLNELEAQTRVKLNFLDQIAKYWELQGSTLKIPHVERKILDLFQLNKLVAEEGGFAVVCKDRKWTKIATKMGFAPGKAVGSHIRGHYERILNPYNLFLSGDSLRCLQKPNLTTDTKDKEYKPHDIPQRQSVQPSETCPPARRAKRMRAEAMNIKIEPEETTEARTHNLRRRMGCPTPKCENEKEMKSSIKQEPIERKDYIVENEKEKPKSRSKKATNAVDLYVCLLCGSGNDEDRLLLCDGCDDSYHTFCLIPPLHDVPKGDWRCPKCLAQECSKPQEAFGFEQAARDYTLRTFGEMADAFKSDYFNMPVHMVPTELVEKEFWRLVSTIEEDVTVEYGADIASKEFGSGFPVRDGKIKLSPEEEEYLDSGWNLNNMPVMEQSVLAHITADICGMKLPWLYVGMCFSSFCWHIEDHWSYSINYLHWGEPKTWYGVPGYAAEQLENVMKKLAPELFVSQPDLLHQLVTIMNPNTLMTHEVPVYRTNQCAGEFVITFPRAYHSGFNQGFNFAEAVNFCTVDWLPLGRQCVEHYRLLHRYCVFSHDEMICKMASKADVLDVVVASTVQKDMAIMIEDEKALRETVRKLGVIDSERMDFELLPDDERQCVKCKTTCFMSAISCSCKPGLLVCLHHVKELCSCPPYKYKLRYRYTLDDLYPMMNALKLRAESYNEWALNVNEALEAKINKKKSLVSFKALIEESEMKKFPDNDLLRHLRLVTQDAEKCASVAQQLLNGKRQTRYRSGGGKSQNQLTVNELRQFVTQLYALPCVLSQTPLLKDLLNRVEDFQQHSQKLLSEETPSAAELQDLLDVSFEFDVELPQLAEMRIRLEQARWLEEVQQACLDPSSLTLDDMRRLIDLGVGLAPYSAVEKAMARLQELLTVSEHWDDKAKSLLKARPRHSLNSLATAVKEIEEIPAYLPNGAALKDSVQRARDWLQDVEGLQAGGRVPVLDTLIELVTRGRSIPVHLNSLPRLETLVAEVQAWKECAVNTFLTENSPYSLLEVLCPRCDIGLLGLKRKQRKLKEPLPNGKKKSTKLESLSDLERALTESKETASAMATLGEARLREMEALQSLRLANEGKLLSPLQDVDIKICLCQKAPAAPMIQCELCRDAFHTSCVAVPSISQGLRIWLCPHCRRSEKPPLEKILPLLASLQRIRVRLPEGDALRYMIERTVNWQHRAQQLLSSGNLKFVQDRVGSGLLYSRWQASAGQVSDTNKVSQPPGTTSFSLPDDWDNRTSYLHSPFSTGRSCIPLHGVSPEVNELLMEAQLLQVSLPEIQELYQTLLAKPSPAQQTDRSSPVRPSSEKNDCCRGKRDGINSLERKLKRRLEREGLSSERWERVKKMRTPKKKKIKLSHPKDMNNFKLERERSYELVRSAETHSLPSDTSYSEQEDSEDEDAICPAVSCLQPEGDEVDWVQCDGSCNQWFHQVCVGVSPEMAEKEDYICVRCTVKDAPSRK
How it was run: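 KDM5BDeltaAP (200nM final) preincubated 10 min with compound, then 12.5uM H3K4Me3, 25uM a-ketoglutarate, ascorbate, Fe(II), NAD+ and FDH added; 50mM HEPES pH 7.5, 0.01% Tween-20. NADH fluorescence (340/450 nm) change over 30 min, room temperature.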

SMILES	outcome
COc1ccc2c(c1)c(CC(=O)O)c(C)n2C(=O)c1ccc(Cl)cc1	inactive
COc1ccc(CCN(C)CCCC(C#N)(c2ccc(OC)c(OC)c2)C(C)C)cc1OC (stereo unspecified)	inactive
NCCS(=O)(=O)O	inactive
CC12CC3CC(C)(C1)CC(N)(C3)C2	inactive
O=C(CCCN1CCC(O)(c2ccc(Cl)cc2)CC1)c1ccc(F)cc1	inactive
CCCNCC(O)COc1ccccc1C(=O)CCc1ccccc1 (stereo unspecified)	inactive
NC(=O)OCC(COC(N)=O)c1ccccc1	inactive
Cn1cnc2c1c(=O)[nH]c(=O)n2C	inactive
COc1cc2c(c(OC)c1OC)-c1ccc(OC)c(=O)cc1[C@@H](NC(C)=O)CC2	inactive
NC12CC3CC(CC(C3)C1)C2	inactive
COC(=O)Nc1nc2ccc(C(=O)c3cccs3)cc2[nH]1	inactive
CN1CCC(=C2c3ccccc3C=Cc3ccccc32)CC1	inactive
Clc1ccc2nsnc2c1NC1=NCCN1	inactive
CN1CCN(C2=Nc3cc(Cl)ccc3Nc3ccccc32)CC1	inactive
COc1ccccc1N1CCN(CC(O)COc2cccc3ccccc23)CC1 (stereo unspecified)	inactive
CC(C(=O)O)c1cccc(C(=O)c2ccccc2)c1 (stereo unspecified)	inactive
COc1ccccc1OCC(O)CN1CCN(CC(=O)Nc2c(C)cccc2C)CC1 (stereo unspecified)	inactive
CC(C)(Oc1ccc(C2CC2(Cl)Cl)cc1)C(=O)O (stereo unspecified)	inactive
O=c1c(-c2ccc(O)cc2)coc2cc(O)cc(O)c12	inactive
CN(C)C(=O)C(CCN1CCC(O)(c2ccc(Cl)cc2)CC1)(c1ccccc1)c1ccccc1	inactive
CN1CCN(CCCN2c3ccccc3Sc3ccc(Cl)cc32)CC1	inactive
Nc1c2c(nc3ccccc13)CCCC2	inactive
O=C1c2c(O)ccc(O)c2C(=O)c2c(NCCNCCO)ccc(NCCNCCO)c21	inactive
Cc1cn([C@H]2C[C@H](N=[N+]=[N-])[C@@H](CO)O2)c(=O)[nH]c1=O	inactive
CC[N+](CC)(CC)CCOc1cccc(OCC[N+](CC)(CC)CC)c1OCC[N+](CC)(CC)CC	inactive
Cc1cc(C(C)(C)C)cc(C)c1CC1=NCCN1	inactive

From PubChem BioAssay (NCATS)
